The source made the active and inactive calls. Rule for the calls: active = hit-call score of the fitted dose curve at least 0.9, where 1 is the maximum; inactive = score below 0.9.
What was measured:
Conditions in all cases: mRNA level, 48 h; actives raise or lower the signal
[1] = read-out: Cytochrome P450 (CYP24A1), CYP24A1 (gene 1591); assay: LTEA_HepaRG_CYP24A1: Life Technologies and Expression Analysis (LTEA) Assay for Cytochrome P450 (CYP24A1) using HepaRG (AID 2283478)
Outline: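 HepaRG cells plated 48 h, then exposed in duplicate in serum-free induction medium for 48 h to 8-point half-log series from 100 uM in 0.5% DMSO. CYP24A1 mRNA by Fluidigm qRT-PCR, normalized to ACTB, GAPDH, POLR2A; bidirectional fit versus DMSO.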

[2] = read-out: Cytochrome P450 (CYP1A2), CYP1A2 (gene 1544); assay: LTEA_HepaRG_CYP1A2: Life Technologies and Expression Analysis (LTEA) Assay for Cytochrome P450 (CYP1A2) using HepaRG (AID 2283479)
Outline: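 Differentiated human HepaRG cells in serum-free induction medium exposed 48 hours in duplicate to 8 half-log concentrations from 100 uM, 0.5% DMSO. CYP1A2 mRNA quantified by qRT-PCR, normalized to ACTB, GAPDH and POLR2A; bidirectional fitting versus DMSO.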

[3] = read-out: cysteine-aspartic acid protease (CASP8), CASP8 (gene 841); assay: LTEA_HepaRG_CASP8: Life Technologies and Expression Analysis (LTEA) Assay for cysteine-aspartic acid protease (CASP8) using HepaRG (AID 2283480)
Outline: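 qRT-PCR readout of CASP8 mRNA, normalized to three housekeeping genes, after 48 h chemical exposure of HepaRG cells; 8-point half-log series, top 100 uM, 0.5% DMSO vehicle. Bidirectional curve fitting against DMSO baseline.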

[4] = read-out: Cytochrome P450 (CYP2B6), CYP2B6 (gene 1555); assay: LTEA_HepaRG_CYP2B6: Life Technologies and Expression Analysis (LTEA) Assay for Cytochrome P450 (CYP2B6) using HepaRG (AID 2283481)
Outline: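 Differentiated human HepaRG cells in serum-free induction medium, dosed in duplicate for 48 h over 8 half-log concentrations topping at 100 uM (0.5% DMSO). CYP2B6 mRNA measured by TaqMan qRT-PCR, normalized to ACTB, GAPDH, POLR2A; bidirectional fit versus DMSO.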

[5] = read-out: Cytochrome P450 2C19 (Homo sapiens) (UniProt P33261); assay: LTEA_HepaRG_CYP2C19: Life Technologies and Expression Analysis (LTEA) Assay for CYP2C19 using HepaRG (AID 2283482)
Outline: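 Differentiated HepaRG cells in serum-free induction medium exposed 48 h in duplicate, 8 concentrations from 100 uM by half-log steps in 0.5% DMSO. CYP2C19 mRNA measured by TaqMan qRT-PCR, normalized to ACTB, GAPDH, POLR2A. Bidirectional fit versus DMSO.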

CYP2C8 (gene 1558) = assay: LTEA_HepaRG_CYP2C8: Life Technologies and Expression Analysis (LTEA) Assay for CYP2C8 using HepaRG (AID 2283483)
Outline: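 HepaRG (human liver line), 48 h chemical exposure, 8-pt half-log series from 100 uM, 0.5% DMSO vehicle. Readout: CYP2C8 transcript by qRT-PCR, housekeeping-normalized. Bidirectional fit vs DMSO baseline.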

CYP2C9 (gene 1559) = assay: LTEA_HepaRG_CYP2C9: Life Technologies and Expression Analysis (LTEA) Assay for CYP2C9 using HepaRG (AID 2283484)
Outline: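 HepaRG, 48 h dosing, 8-pt half-log series, top 100 uM, 0.5% DMSO vehicle. Read-out: CYP2C9 transcript by TaqMan qRT-PCR, housekeeping-normalized (ACTB/GAPDH/POLR2A). Gain or loss fitted vs DMSO baseline.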

CYP2E1 (gene 1571) = assay: LTEA_HepaRG_CYP2E1: Life Technologies and Expression Analysis (LTEA) Assay for CYP2E1 using HepaRG (AID 2283485)
Outline: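 CYP2E1 transcript measured by Fluidigm qRT-PCR against three housekeeping genes in human HepaRG cells treated 48 h (top 100 uM, half-log steps, 0.5% DMSO vehicle). Gain or loss fitted relative to DMSO baseline.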

CYP4A11 (gene 1579) = assay: LTEA_HepaRG_CYP4A11: Life Technologies and Expression Analysis (LTEA) Assay for CYP4A11 using HepaRG (AID 2283486)
Outline: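 Differentiated HepaRG cells, 48 h after plating, exposed in duplicate for 48 h to 8 half-log concentrations up to 100 uM in 0.5% DMSO in serum-free induction medium. CYP4A11 mRNA measured by TaqMan qRT-PCR, normalized to ACTB, GAPDH and POLR2A.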

[6] = read-out: Cytochrome P450 3A4 (Homo sapiens) (UniProt P08684); assay: LTEA_HepaRG_CYP3A4: Life Technologies and Expression Analysis (LTEA) Assay for CYP3A4 using HepaRG (AID 2283487)
Outline: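 Differentiated HepaRG cells in serum-free induction medium exposed in duplicate for 48 h to 8 half-log concentrations up to 100 uM in 0.5% DMSO. CYP3A4 mRNA measured by qRT-PCR normalized to ACTB, GAPDH and POLR2A; bidirectional fit versus DMSO.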

Measured: AC50

Sequence of Cytochrome P450 3A4 (Homo sapiens) (P08684 whole entry, looked up): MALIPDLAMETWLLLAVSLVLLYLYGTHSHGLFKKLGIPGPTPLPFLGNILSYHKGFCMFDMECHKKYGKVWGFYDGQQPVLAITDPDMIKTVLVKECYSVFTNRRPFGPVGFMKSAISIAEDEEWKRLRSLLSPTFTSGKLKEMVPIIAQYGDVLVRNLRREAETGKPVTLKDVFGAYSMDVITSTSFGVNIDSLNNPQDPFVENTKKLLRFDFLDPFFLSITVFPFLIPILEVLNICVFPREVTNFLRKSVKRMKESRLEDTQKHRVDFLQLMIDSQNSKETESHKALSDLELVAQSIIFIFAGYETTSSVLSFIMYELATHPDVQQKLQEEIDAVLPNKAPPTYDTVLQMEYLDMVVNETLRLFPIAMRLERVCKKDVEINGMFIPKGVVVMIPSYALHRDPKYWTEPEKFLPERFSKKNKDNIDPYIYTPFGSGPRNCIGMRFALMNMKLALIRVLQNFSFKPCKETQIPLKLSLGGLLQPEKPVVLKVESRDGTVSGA
Sequence of Cytochrome P450 2C19 (Homo sapiens) (P33261 whole entry, looked up): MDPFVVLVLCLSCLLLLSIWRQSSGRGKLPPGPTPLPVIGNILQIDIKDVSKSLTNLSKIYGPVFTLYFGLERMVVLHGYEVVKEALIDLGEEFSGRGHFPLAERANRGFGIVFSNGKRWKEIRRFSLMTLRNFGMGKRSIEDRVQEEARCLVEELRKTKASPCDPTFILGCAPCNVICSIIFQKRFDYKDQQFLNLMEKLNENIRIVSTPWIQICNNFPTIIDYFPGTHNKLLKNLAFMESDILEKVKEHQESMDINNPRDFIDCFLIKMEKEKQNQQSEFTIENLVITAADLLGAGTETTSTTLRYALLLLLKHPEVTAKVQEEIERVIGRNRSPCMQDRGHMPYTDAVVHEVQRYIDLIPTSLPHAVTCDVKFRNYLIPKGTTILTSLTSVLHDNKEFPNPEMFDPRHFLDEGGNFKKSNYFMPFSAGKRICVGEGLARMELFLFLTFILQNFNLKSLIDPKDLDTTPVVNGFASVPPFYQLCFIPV

CC=Cc1ccc(O)c(OC)c1
inactive: all assays above

O=c1c(O)c(-c2ccc(O)c(O)c2)oc2cc(O)cc(O)c12
active: [2] 0.806 µM | CYP4A11 (gene 1579) 50 µM
inactive: all other assays above

CNC(=O)[C@H]1O[C@@H](n2cnc3c(NCc4cc(Cl)ccc4OCc4cc(C)no4)ncnc32)[C@H](O)[C@@H]1N
inactive: all assays above

FC(F)(F)C(F)(F)C(F)(F)C(F)(F)C(F)(F)C(F)(F)CCI
inactive: all assays above

NC(=O)Cn1c(=O)cc(CCN2CCN(c3nccc4sccc34)CC2)c2ccc(F)cc21
active: CYP2C9 (gene 1559) 78 µM | CYP2E1 (gene 1571) 87.6 µM | CYP4A11 (gene 1579) 65.4 µM | [6] 5.56 µM
inactive: all other assays above

COc1cc(-c2nc(NC(=O)c3cc4cc(C)cc(C)c4n3CC(=O)O)sc2CCC2CCCCC2)c(OC)cc1Cl
inactive: [1]
active: [2] 4.88 µM | [3] 11 µM | [4] 5.76 µM | [5] 7.57 µM | CYP2C8 (gene 1558) 6.7 µM | CYP2C9 (gene 1559) 6.47 µM | CYP2E1 (gene 1571) 7.86 µM | CYP4A11 (gene 1579) 8.34 µM | [6] 7.45 µM

CN1CCN(Cc2cc(-c3ccc4[nH]c(=O)oc4c3)co2)[C@@H](c2ccc(F)cc2)C1
active: [2] 65.7 µM | [4] 86.7 µM | CYP2C9 (gene 1559) 88 µM | CYP2E1 (gene 1571) 50 µM | CYP4A11 (gene 1579) 78.5 µM
inactive: [1] | [3] | [5] | CYP2C8 (gene 1558) | [6]

CC(=O)C(C)=CC1C(C)=CCCC1(C)C (configuration not stated)
inactive: all assays above

c1cc(-c2ccncc2)ccn1
active: [2] 50 µM
inactive: all other assays above

Nc1ccccc1N
active: [2] 2.19 µM | [4] 69 µM | [5] 71.8 µM | CYP2C8 (gene 1558) 78.3 µM | CYP2C9 (gene 1559) 71 µM | CYP2E1 (gene 1571) 73.1 µM
inactive: [1] | [3]

O=C(O)CCCCC(=O)O
inactive: all assays above

COc1cc(C=O)ccc1O
inactive: all assays above

CCCCCCCCCCO
inactive: all assays above

C1CCC(SSC2CCCCC2)CC1
inactive: all assays above

Cc1cccc(C)c1O
inactive: all assays above

CCCCC(CC)COC(=O)CC(C(=O)OCC(CC)CCCC)S(=O)(=O)O (configuration not stated)
inactive: [1]
active: [2] 15.8 µM | [3] 81.6 µM | [4] 15.8 µM | [5] 89.9 µM | CYP2C8 (gene 1558) 15.8 µM | CYP2C9 (gene 1559) 88.1 µM | CYP2E1 (gene 1571) 76.5 µM

CCNc1cccc(C)c1
inactive: all assays above

CCCCCCCCCCCC(=O)OC
active: [2] 66.9 µM
inactive: all other assays above

CC(=O)Oc1ccccc1C(=O)O
active: [2] 50 µM
inactive: all other assays above

Cc1cccc(Nc2cc(Cl)nc(SCC(=O)O)n2)c1C
inactive: [1] | [2] | [3] | CYP2C9 (gene 1559)
active: [4] 65.4 µM | [5] 50 µM | CYP2C8 (gene 1558) 50 µM | CYP2E1 (gene 1571) 22.3 µM

CNCc1cc(F)ccc1Oc1ccc(Cl)c(Cl)c1
active: [5] 94 µM | CYP2C9 (gene 1559) 92.6 µM | CYP2E1 (gene 1571) 73.8 µM
not listed: CYP4A11 (gene 1579) | [6]
inactive: all other assays above

— PubChem BioAssay (EPA / NIEHS)
